Experimental data published in PubChem BioAssay AID624296 (National Center for Advancing Translational Sciences (NCATS), 2012).
Screen size: about 350,000 compounds; about 9,900 (2.8%) were called active. Entries that show only a call come without a potency. Another 15% or so got no clear call; they are omitted. Calls come from the whole dose curve; as a rule, active = well fitted activation curve with a large enough effect; inconclusive = small, poorly fitted or top-dose-only effect; inactive = no such curve, though single readings can be large or run the other way. This excerpt belongs to a sample that is enriched for actives.
Potency is the fitted concentration of half-maximal effect.

Experiment: A quantitative high throughput screen for small molecules that induce DNA re-replication in MCF 10a normal breast cells. Note: nearly all actives have a fitted effect of over 50% in size.
Settings: MCF 10A DNA re-replication, Hoechst nuclear intensity, 48 h; series mostly up to 46.1 µM
In the case of `Cc1cccc(NC(=O)c2nnn(-c3cccc(C(F)(F)F)c3)c2N)c1`, the Potency was “inactive”.
For `CCN(CC)C(=O)N(CC)Cc1ccccc1`, the Potency was “inactive”.
With `O=C(c1ccc(Oc2ccc(Cl)cc2)c([N+](=O)[O-])c1)N1CCCC1` the Potency was “inactive”.
With `COc1ccc2oc(N)nc2c1` the Potency was “inactive”.
In the case of `O=C(Nc1ccc2oc(-c3ccc4ccccc4c3)nc2c1)c1cccs1`, the Potency was 5.17 µM (active).
In the case of `O=C(COc1ccccc1F)Nc1nc(-c2ccccn2)cs1`, the Potency was “inactive”.
In the case of `c1ccc(CNc2ncnc3[nH]ncc23)cc1`, the Potency was “inactive”.
In the case of `CCc1nc2sc(C(=O)O)c(N)c2c2c1CCCC2`, the Potency was “inactive”.
In the case of `COC[C@@H]1NS(=O)(=O)c2ccc(Br)cc2O[C@H]1c1ccccc1`, the Potency was “inactive”.
For `COc1ccc(C2(c3ccc(OC)cc3)NC(=O)N(CC(=O)Nc3cc(C)on3)C2=O)cc1`, the Potency was “inactive”.
For `COc1ccc(-c2oc(/N=C/N3CCCC3)c(C#N)c2-c2ccc(OC)cc2)cc1`, the Potency was “inactive”.
In the case of `COc1ccc2c(c1)C=CC1(O2)N(CCO)c2ccccc2C1(C)C` (configuration not stated), the Potency was 20.6 µM (active).
In the case of `O=C(COC(=O)/C=C/c1cccc(Cl)c1)NCc1cccs1`, the Potency was “inactive”.
In the case of `O=S(=O)(NCc1ccc(Cl)cc1Cl)c1cccs1`, the Potency was “inactive”.
With `C=CCSc1nsc(NC(=O)Nc2cccc(C(C)=O)c2)n1` the Potency was “inactive”.
With `COc1ccc2[nH]c(=O)c(CNc3ccc(C)c(C)c3)cc2c1` the Potency was 14.6 µM (active).
In the case of `CC1CCCCC1NC(=O)NC(=O)COC(=O)C1=NN(c2ccccc2)C(=O)CC1` (configuration not stated), the Potency was “inactive”.
In the case of `COc1cccc(NC(=O)CN(C)CC(=O)Nc2ccc3c(c2)CCC3)c1`, the Potency was 0.651 µM (active).
For `O=c1oc2cc(O)ccc2cc1-c1ccc(F)cc1`, the Potency was 14.6 µM (active).
In the case of `Cc1nn(Cc2ccc(Cl)cc2)c(Cl)c1/C=N/NC(=O)c1cccnc1`, the Potency was “inactive”.
In the case of `Nc1cc(N)nc(SCC(=O)Nc2cccc(S(=O)(=O)N3CCCCC3)c2)n1`, the Potency was “inactive”.
For `COc1cc(/C=N/NC(=O)c2ccccc2)ccc1OS(=O)(=O)c1ccccc1`, the Potency was “inactive”.
For `COc1ccccc1CSc1ncc(-c2ccc([N+](=O)[O-])cc2)[nH]1`, the Potency was 11.6 µM (active).
With `CC1(C)C[C@H]2C3=CCC4[C@@]5(C)CC[C@H](O)[C@](C)(CO)C5CC[C@@]4(C)[C@]3(C)C[C@@H](O)[C@@]2(CO)[C@@H](O)[C@@H]1O` (some centres not stated) the Potency was “inactive”.
With `COC1C(CO)OC(n2cnc3c(=S)nc(N)[nH]c32)C1O` (configuration not stated) the Potency was “inactive”.
For `O=C(/C=C/c1ccccc1[N+](=O)[O-])OC1CCCCC1=O` (configuration not stated), the Potency was “inactive”.
With `NN=C(NN=Cc1ccccc1)c1ccccc1` the Potency was “inactive”.
